For 10 compounds, Inhibition results are on record in ChEMBL document CHEMBL1157539, “Thousands of chemical starting points for antimalarial lead identification” (Nature, 2010).

Holding throughout (type): functional
The test system of experiment [1] is Plasmodium falciparum. In words: GSK_TCMDC: Inhibition of Plasmodium falciparum 3D7 in whole red blood cells, using parasite LDH activity as an index of growth. Test compounds present at 2uM.
For experiment [2], the system named is Plasmodium falciparum. The experiment is described as follows: GSK_TCMDC: Inhibition of Plasmodium falciparum Dd2 in whole red blood cells, using parasite LDH activity as an index of growth. Test compounds present at 2uM.
Another experiment has as its system HepG2. In words: GSK_TCMDC: Percent inhibition of human HepG2 cell line. Test compounds present at 10uM.

Structures are written as SMILES.

The term Inhibition denotes the percentage by which the read-out fell short of the control. Read a high Inhibition as a strong effect. For `CN1CC[C@@H](Oc2cc(NC(=O)Nc3ccc(Cl)c(C(F)(F)F)c3)ccc2Cl)C1`, the figures for the Inhibition with Plasmodium falciparum [1], in the experiment with Plasmodium falciparum [2] and in the experiment on HepG2 were 100%, 68% and 17%, respectively.
Consider `Cc1cccc(C(=O)Nc2ccnc(N(C)CCCN(C)Cc3cccc(O)c3)c2)c1.O=C(O)C(F)(F)F`, for which the values for the Inhibition in the experiment on Plasmodium falciparum [1], in the experiment on Plasmodium falciparum [2] and in the experiment with HepG2 were 94%, 71% and 27%, respectively.
On the same counts, the results for `Cc1ccc(NC(=O)Nc2ccc(Cn3ncc(N4CCCNCC4)c(Cl)c3=O)cc2)cc1.O=C(O)C(F)(F)F` are 84%, 13% and 35%.
`O=C(Nc1ccc(Cl)cc1)Nc1ccc2nonc2c1`: the Inhibition is on record as 94% with Plasmodium falciparum [1], 77% with Plasmodium falciparum [2] and 0% in the experiment on HepG2.
On the same counts, the results for `CCNc1cc(C(=O)N[C@@H](Cc2ccccc2)[C@H](O)CNC2(CC(C)C)CC2)cc(N2CCCCS2(=O)=O)c1.Cl` are 87%, 29% and 0%.
Take `C=CCn1c(Sc2ccc(C#N)c([N+](=O)[O-])c2)nnc1-c1ccc(OC)cc1`: the Inhibition with Plasmodium falciparum [1] was 96%; in the experiment on Plasmodium falciparum [2], 74%; with HepG2, 0%.
With `COc1ccc(Nc2ncc(OC)c(Nc3ccccc3C(N)=O)n2)cc1N1CCN(C)CC1.O=CO`, the Inhibition in the experiment with Plasmodium falciparum [1] is 100%; with Plasmodium falciparum [2] it was 96%; in the experiment with HepG2 it was 63%.
On the same counts, the results for `COc1ccc2ccccc2c1CCCCN1CCN(CC(c2ccc(F)cc2)N2CCC(N3CCCC3)CC2)CC1.O=C(O)C(F)(F)F` (stereo not given) are 99%, 73% and 74%.
In the case of `Cc1cc(NC(=O)Nc2cccc(N(C)C)c2)c2ccccc2n1`, the Inhibition worked out at 97% with Plasmodium falciparum [1], 95% in the experiment with Plasmodium falciparum [2] and 0% in the experiment with HepG2.
On to `COc1ccc2nccc([C@@H](O)CN3CCC(CO)(NCc4cc5ccccc5o4)CC3)c2c1.O=C(O)C(=O)O`, for which the Inhibition in the experiment with Plasmodium falciparum [1] turned out to be 85%; in the experiment on Plasmodium falciparum [2], 7%; in the experiment on HepG2, 12%.
